Several values for one entry are separate records, joined by “and”; a condition that tells them apart may be missing. Equal values may be shown once. Results filed as inconclusive are left out. A number with no mark means an inactive call. Activity calls are given as the source filed them. Calls come from the whole dose curve; as a rule, active = well fitted cell-killing curve with a large enough effect; inconclusive = small, poorly fitted or top-dose-only effect; inactive = flat fitted curve, though single readings scatter.

A short description of assay [1]: Cellular viability qHTS for adrenocortical cancer (ACC) cell line SW-13 (AID 1963989).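 For activity (max response): cells grown in serum-free medium with ITS supplement; % is set by controls: 0 for no effect and ±100 for the full control effect.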 Note: nearly all actives have a fitted effect of over 65% in size. The conditions noted are these: SW-13 ACC cells viability, CellTiter-Glo, 48 h; activity (max response): active compounds read low. The method, boiled down:
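Compound titrations (up to 46 uM final, in DMSO) were applied to SW-13 cells for 48 h at 37C/5% CO2. Reading used CellTiter-Glo after 20 min at room temperature; fitted curves yielded IC50 and efficacy.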
On the technique in general: In qHTS, concentration-response curves come from the screen itself.

The nature of assay [2]: Cellular viability qHTS for adrenocortical cancer (ACC) cell line NCI-H295R (AID 1963990). Note: nearly all actives have a fitted effect of over 60% in size. The method, boiled down: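 Readout: CellTiter-Glo luminescence, 20 min RT. Exposure: 48 h, 37C/5% CO2. Cells: NCI-H295R, ITS-DMEM serum-free. Range: up to 46 uM. Analysis: 4PL fit, IC50 plus efficacy.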
Potency is the fitted concentration of half-maximal effect.

On to `CCC(=O)O[C@]1(C(=O)CO)CC[C@H]2[C@@H]3CCC4=CC(=O)CC[C@]4(C)[C@H]3CC[C@@]21C`, for which the activity (max response) in assay [1] is 7.43%. Also, the Potency result in assay [2] is “inactive”.
In the same order, the values of `CC(=O)N1CCN(c2ccc(NC(=O)Cc3cnc(-c4ccnc(F)c4)c(C)c3)nc2)CC1` are 4.66% and “inactive”.
The matching figures for `CCS(=O)(=O)N1CCC(C(C)n2c(C)c(C(=O)NCc3c(OC)cc(C)[nH]c3=O)c3ccccc32)CC1` (centres undefined): -8.74% and “inactive”.
In the same order, the values of `CCCCCCCCCCCCOCCO` are 0.306% and “inactive”.
Turning to `Cc1ccc(-c2ccc(C)cn2)nc1`, the activity (max response) in assay [1] was -26.3%. Moreover, the Potency result in assay [2] is “inactive”.
In the same order, the values of `CN1CCC(=C2c3ccccc3CCc3cccnc32)CC1` are 5.98% and “inactive”.
The matching figures for `CC(C)C(N)C(=O)OCC(CO)OCn1cnc2c(=O)[nH]c(N)nc21` (centres undefined): -23% and “inactive”.
In the same order, the values of `CCN(CC)CCOCCOC(=O)C1(c2ccccc2)CCCC1` are -3.2% and “inactive”.
On to `COc1ccc(CCN(C)CCCC(C#N)(c2ccc(OC)c(OC)c2)C(C)C)cc1OC` (centres undefined), for which the activity (max response) in assay [1] is -2.85% and -16.8%. Moreover, the Potency entry in assay [2] was “inactive”.
For the compound `CCc1oc2ccccc2c1C(=O)c1cc(Br)c(O)c(Br)c1`, the Potency in assay [1] and in assay [2] was 7.31 µM (active) each time.
As to `CC(C)C[C@@H]1[C@H](c2ccccc2)OC(=O)N1CCCN1CCCCCC1`, the activity (max response) in assay [1] is -14.7%. In addition, the Potency result in assay [2] is “inactive”.
The matching figures for `CCOc1ccc(-n2c([C@@H](C)N(Cc3cccnc3)C(=O)Cc3ccc(F)c(C(F)(F)F)c3)nc3ncccc3c2=O)cc1`: -7.78% and “inactive”.
In the same order, the values of `O=C1Cc2cc(C(=O)NC3C[C@H]4CC[C@@H](C3)N4S(=O)(=O)CC3CCN(CCCC(F)(F)F)CC3)c(Cl)cc2N1` (some centres undefined) are -5.12% and “inactive”.
Turning to `CC1Oc2cc(cnc2N)-c2c(nn(C)c2C#N)CN(C)C(=O)c2ccc(F)cc21` (centres undefined), in assay [1], the activity (max response) was -20%. In addition, the Potency in assay [2] was 20 µM (active).
The matching figures for `O=C(CCNNC(=O)c1ccncc1)NCc1ccccc1`: -0.798% and “inactive”.
The matching figures for `CC[N+](C)(CC)CCOC(=O)C(O)(c1ccccc1)C1CCCCC1` (centres undefined): 7.72% and “inactive”.
`Cc1cc(Nc2cc(N3CCN(C)CC3)nc(/C=C/c3ccccc3)n2)n[nH]1`: the Potency in assay [1] is 25.1 µM (active); in assay [2] it was 10 µM (active).
